One may read the AC50 as the concentration at which the activity in the assay is half-maximal.

We go through three compounds from PubChem BioAssay (EPA / NIEHS).

SMILES strings stand for the structures. Active and inactive are the calls of the source. Rule for the calls: active = hit-call score of the fitted dose curve at least 0.9, where 1 is the maximum; inactive = score below 0.9.

Holding throughout (conditions): mRNA level, 48 h; actives raise or lower the signal
Read-out in experiment [1]: Glutamate-cysteine ligase catalytic (GCLC), GCLC (gene 2729)
In words: LTEA_HepaRG_GCLC: Life Technologies and Expression Analysis (LTEA) Assay for Glutamate-cysteine ligase catalytic (GCLC) using HepaRG (AID 2283498). The essentials:
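Read-out is GCLC transcript level by Fluidigm-based TaqMan qRT-PCR, normalized to three housekeeping genes and fitted in both directions relative to 0.5% DMSO. Human HepaRG cells received chemicals for 48 h, up to 100 uM.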

Read-out in experiment [2]: growth arrest and DNA damage 45 (GADD45G), GADD45G (gene 10912)
In words: LTEA_HepaRG_GADD45G: Life Technologies and Expression Analysis (LTEA) Assay for growth arrest and DNA damage 45 (GADD45G) using HepaRG (AID 2283499). The procedure, abridged: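 GADD45G transcript level by qRT-PCR (housekeeping-normalized: ACTB, GAPDH, POLR2A) after 48 h chemical treatment of a single HepaRG lot in serum-free induction medium; eight-point half-log series up to 100 uM in 0.5% DMSO, duplicates, up- or down-regulation scored.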

Read-out in experiment [3]: Glutamate-cysteine ligase regulatory (GCLM), GCLM (gene 2730)
Description: LTEA_HepaRG_GCLM: Life Technologies and Expression Analysis (LTEA) Assay for Glutamate-cysteine ligase regulatory (GCLM) using HepaRG (AID 2283500). The procedure, abridged: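 Differentiated HepaRG cells exposed 48 h in serum-free induction medium to eight half-log concentrations up to 100 uM (0.5% DMSO). GCLM mRNA by TaqMan qRT-PCR, normalized to ACTB, GAPDH and POLR2A; bidirectional fit versus DMSO.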

Read-out in experiment [4]: Heat shock 70 kDa protein 1 (HSPA1A), gene 3303
Description: LTEA_HepaRG_HSPA1A: Life Technologies and Expression Analysis (LTEA) Assay for Heat shock 70 kDa protein 1 (HSPA1A) using HepaRG (AID 2283502). The procedure, abridged: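 Human HepaRG cells in serum-free induction medium were exposed in duplicate for 48 h to 8 half-log concentrations, highest 100 uM, in 0.5% DMSO. HSPA1A mRNA read by TaqMan qRT-PCR, normalized to ACTB, GAPDH, POLR2A, fitted bidirectionally against DMSO.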

Read-out in experiment [5]: Hypoxia-inducible factor 1-alpha (Homo sapiens) (UniProt Q16665)
In words: LTEA_HepaRG_HIF1A: Life Technologies and Expression Analysis (LTEA) Assay for Hypoxia-inducible factor 1 (HIF1A) Trancription factor using HepaRG (AID 2283503). The essentials:
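Differentiated HepaRG cells in serum-free induction medium exposed 48 h, in duplicate, to 8-point half-log series from 100 uM in 0.5% DMSO. HIF1A mRNA measured by TaqMan qRT-PCR, normalized to ACTB/GAPDH/POLR2A, fitted bidirectionally versus DMSO.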

Read-out in experiment [6]: 3-Hydroxy-3-Methylglutaryl-CoA Synthase 2 (HMGCS2), HMGCS2 (gene 3158)
In words: LTEA_HepaRG_HMGCS2: Life Technologies and Expression Analysis (LTEA) Assay for 3-Hydroxy-3-Methylglutaryl-CoA Synthase 2 (HMGCS2) using HepaRG (AID 2283504). The essentials:
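Readout is HMGCS2 transcript by qRT-PCR, housekeeping-normalised (ACTB/GAPDH/POLR2A) and fitted bidirectionally against 0.5% DMSO. Differentiated HepaRG cells received chemicals 48 h, duplicate wells, eight half-log concentrations topping at 100 uM.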

Read-out in another experiment: HGF (gene 3082)
In words: LTEA_HepaRG_HGF: Life Technologies and Expression Analysis (LTEA) Assay for Hepatocyte Growth Facto (HGF) using HepaRG (AID 2283505). The procedure, abridged: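 HGF transcript was quantified by TaqMan qRT-PCR against three housekeeping genes after 48 h treatment of HepaRG cells. Exposure ran in duplicate over eight half-log steps topping at 100 uM in 0.5% DMSO vehicle.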

Read-out in experiment [7]: Insulin Like Growth Factor 1 (IGF1), IGF1 (gene 3479)
Description: LTEA_HepaRG_IGF1: Life Technologies and Expression Analysis (LTEA) Assay for Insulin Like Growth Factor 1 (IGF1) using HepaRG (AID 2283506). The procedure, abridged: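 Differentiated HepaRG cells in serum-free induction medium, exposed 48 h in duplicate to 8 half-log concentrations up to 100 uM in 0.5% DMSO. IGF1 mRNA by Fluidigm qRT-PCR, normalised to ACTB, GAPDH and POLR2A.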

Read-out in experiment [8]: Intercellular Adhesion Molecule 1 (ICAM1), ICAM1 (gene 3383)
In words: LTEA_HepaRG_ICAM1: Life Technologies and Expression Analysis (LTEA) Assay for Intercellular Adhesion Molecule 1 (ICAM1) using HepaRG (AID 2283507). The essentials:
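ICAM1 transcript levels measured by qRT-PCR, normalized to three housekeeping genes (ACTB, GAPDH, POLR2A), after 48 h chemical exposure of HepaRG cells. Duplicate eight-point half-log series from 100 uM in 0.5% DMSO; gain or loss fitted against vehicle.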

Read-out in experiment [9]: Insulin-like growth factor-binding protein 1 (IGFBP1), IGFBP1 (gene 3484)
Description: LTEA_HepaRG_IGFBP1: Life Technologies and Expression Analysis (LTEA) Assay for Insulin-like growth factor-binding protein 1 (IGFBP1) using HepaRG (AID 2283508). The procedure, abridged:
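Read-out is qRT-PCR transcript level normalized to three housekeeping genes, fitted in both directions against 0.5% DMSO. Differentiated HepaRG cells received eight half-log concentrations (top 100 uM) in duplicate for 48 h in serum-free induction medium.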

Read-out in experiment [10]: Interleukin 6 (IL6), IL6 (gene 3569)
In words: LTEA_HepaRG_IL6: Life Technologies and Expression Analysis (LTEA) Assay for Interleukin 6 (IL6) using HepaRG (AID 2283509). The essentials: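 HepaRG, ~100,000 cells/well, 48 h pre-culture; serum-free induction medium; cmpd 8-pt half-log from 100 uM, 0.5% DMSO, duplicate, 48 h. Lysis in RLT, TaqMan qRT-PCR; gain or loss vs DMSO.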

Read-out in experiment [11]: Potassium channel subfamily K member 1 (KCNK1), KCNK1 (gene 3775)
In words: LTEA_HepaRG_KCNK1: Life Technologies and Expression Analysis (LTEA) Assay for Potassium channel subfamily K member 1 (KCNK1) using HepaRG (AID 2283511). The procedure, abridged: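 Gain or loss of KCNK1 mRNA is the read-out, quantified by qRT-PCR against three housekeeping genes after 48 h chemical treatment of human HepaRG liver cells. Concentrations ran from 100 uM downward in half-log steps, vehicle 0.5% DMSO.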

Read-out in experiment [12]: JUN Transcription Factor, JUN (gene 3725)
In words: LTEA_HepaRG_JUN: Life Technologies and Expression Analysis (LTEA) Assay for JUN Transcription Factor using HepaRG (AID 2283513). The procedure, abridged:
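HepaRG cells, 48 h post-plating, exposed 48 h in serum-free induction medium to 8-point half-log series (top 100 uM, 0.5% DMSO), duplicate; mRNA by qRT-PCR (TaqMan, Fluidigm), normalized to ACTB/GAPDH/POLR2A; bidirectional fit vs DMSO.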

Read-out in experiment [13]: Lipase C (LIPC), LIPC (gene 3990)
In words: LTEA_HepaRG_LIPC: Life Technologies and Expression Analysis (LTEA) Assay for Lipase C (LIPC) using HepaRG (AID 2283514). The procedure, abridged: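 Read-out is LIPC transcript level by TaqMan qRT-PCR, normalized to three housekeeping genes, after 48 h chemical treatment of human HepaRG liver cells. Curves span eight concentrations topping at 100 uM; activity in either direction scored relative to 0.5% DMSO.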

Read-out in experiment [14]: Lipoprotein lipase (LPL), LPL (gene 4023)
Description: LTEA_HepaRG_LPL: Life Technologies and Expression Analysis (LTEA) Assay for Lipoprotein lipase (LPL) using HepaRG (AID 2283515). The essentials:
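Read-out is LPL transcript level by qRT-PCR, normalized to three housekeeping genes and fitted bidirectionally against the DMSO control. Human HepaRG cells received chemicals for 48 h at up to 100 uM.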

Read-out in experiment [15]: MicroRNA 122 (MIR122), gene 406906
In words: LTEA_HepaRG_MIR122: Life Technologies and Expression Analysis (LTEA) Assay for MicroRNA 122 (MIR122) using HepaRG (AID 2283516). Note: the transcript read is the microRNA miR-122. The procedure, abridged: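 Differentiated human HepaRG cells in serum-free induction medium exposed 48 h to 8 half-log concentrations from 100 uM in 0.5% DMSO, duplicate. MIR122 quantified by Fluidigm TaqMan qRT-PCR, normalised to ACTB, GAPDH, POLR2A; fold change fitted bidirectionally versus DMSO.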

Read-out in experiment [16]: Keratin 19 (KRT19), KRT19 (gene 3880)
In words: LTEA_HepaRG_KRT19: Life Technologies and Expression Analysis (LTEA) Assay for Keratin 19 (KRT19) using HepaRG (AID 2283512). The essentials: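 KRT19 transcript measured by TaqMan qRT-PCR, referenced to three housekeeping genes, after HepaRG cells received test chemicals for 48 h. Eight half-log concentrations, top 100 uM, 0.5% DMSO vehicle; increases and decreases both fitted.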

Read-out in experiment [17]: matrix metalloproteinase-10 (MMP10), MMP10 (gene 4319)
Description: LTEA_HepaRG_MMP10: Life Technologies and Expression Analysis (LTEA) Assay for matrix metalloproteinase-10 (MMP10) using HepaRG (AID 2283517). The procedure, abridged:
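Gain or loss of MMP10 mRNA is fitted relative to the 0.5% DMSO vehicle. The human hepatic line HepaRG receives a 48-hour serum-free exposure, in duplicate, with a maximum concentration of 100 uM.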

Chain of Hypoxia-inducible factor 1-alpha (Homo sapiens) (Q16665 whole entry, looked up): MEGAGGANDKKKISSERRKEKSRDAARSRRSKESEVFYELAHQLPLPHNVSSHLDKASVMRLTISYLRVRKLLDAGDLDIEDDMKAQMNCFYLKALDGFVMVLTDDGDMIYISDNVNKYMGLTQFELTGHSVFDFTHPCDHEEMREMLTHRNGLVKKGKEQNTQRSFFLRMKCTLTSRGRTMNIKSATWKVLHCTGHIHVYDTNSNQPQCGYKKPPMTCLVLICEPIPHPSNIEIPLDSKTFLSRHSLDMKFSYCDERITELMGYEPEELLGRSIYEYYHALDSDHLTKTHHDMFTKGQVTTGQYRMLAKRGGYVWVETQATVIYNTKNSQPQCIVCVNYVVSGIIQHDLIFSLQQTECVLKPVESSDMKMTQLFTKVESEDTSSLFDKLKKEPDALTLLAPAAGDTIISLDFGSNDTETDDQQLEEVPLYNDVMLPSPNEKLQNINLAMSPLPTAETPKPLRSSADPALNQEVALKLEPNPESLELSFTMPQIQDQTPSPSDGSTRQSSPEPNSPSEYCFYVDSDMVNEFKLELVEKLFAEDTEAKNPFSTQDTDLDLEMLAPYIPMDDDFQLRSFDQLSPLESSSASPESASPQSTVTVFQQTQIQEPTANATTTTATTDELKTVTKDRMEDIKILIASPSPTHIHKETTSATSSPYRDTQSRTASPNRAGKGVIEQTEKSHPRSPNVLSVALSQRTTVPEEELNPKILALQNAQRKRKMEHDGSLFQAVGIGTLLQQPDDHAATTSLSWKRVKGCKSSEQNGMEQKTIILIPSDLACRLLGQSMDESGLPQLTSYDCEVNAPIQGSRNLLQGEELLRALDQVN

`OC(CCl)CCl`: the outcome in experiment [1], in experiment [2], in [3], in [4], in experiment [5] and in experiment [6] was inactive. Also, the outcome (in the experiment with HGF (gene 3082); in experiment [7]; in experiment [8]; in experiment [9]; in experiment [10]; in [11]) was inactive. Moreover, the compound was called inactive in experiment [12], in experiment [13], in [14] and in [15].
As for `CC(C)C(=O)Nc1ccc([N+](=O)[O-])c(C(F)(F)F)c1`, the outcome in experiment [1], in experiment [4], in [11] and in experiment [12] was inactive. The half-maximal activity concentration (AC50) is 85.6 µM (active) in [2]; 50 µM (active) in experiment [3]; 72.8 µM (active) in experiment [6]; 66.9 µM (active) in the experiment with HGF (gene 3082); 37.8 µM (active) in experiment [7]; 87.3 µM (active) in experiment [8]. In addition, the AC50 in experiment [9] was 66.7 µM (active); in experiment [10], 85 µM (active); in experiment [16], 23.5 µM (active); in experiment [13], 55.5 µM (active); in experiment [14], 85.7 µM (active); in experiment [15], 60.8 µM (active). Besides, the AC50 in [17] is 50 µM (active).
As for `CCc1ccc(O)c(C(C)(C)C)c1`, the call in experiment [1], in experiment [2], in experiment [3], in experiment [4], in experiment [5] and in [6] was inactive. Moreover, the result (with HGF (gene 3082); in experiment [7]; in experiment [8]; in experiment [9]; in [10]; in experiment [11]) was inactive. Also, the outcome in [12], in [13], in [14], in experiment [15] and in [17] was inactive.
